# Screening results (PubChem BioAssay)
# An excerpt weighted towards active compounds, which were near 1.1% of everything screened.
# NCOA3 inh – human NCOA3 inhibition; 360,000 compounds, 0.17% hits; Q9Y6Q9; AID 588352; inhibition, % at 3.6 µM; HEK293 GAL4-SRC3 luciferase reporter, luminescence;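 active = inhibition above a per-campaign cutoff, the mean of all compounds plus 3 SD, cut at about 60% in these data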;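 also: higher means less SRC3-driven luciferase light from the GAL4 reporter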
# GalR3 antagonist – human GalR3 antagonism. O60755. HEK293 GalR3-CNG cAMP membrane potential fluorescence; galR3 body fused to GalR1 C-terminus. inhibition, % at 3 µM. 360,000 compounds, 0.44% hits;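 active = inhibition above the screen-wide average plus 3 SD, cut at about 13% in these data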;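 also: forskolin and galanin both at EC90 stimulate the cells; cAMP rise reported by CNG channel membrane potential dye signal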
# Target sequence (O60755 1-299 limits assumed): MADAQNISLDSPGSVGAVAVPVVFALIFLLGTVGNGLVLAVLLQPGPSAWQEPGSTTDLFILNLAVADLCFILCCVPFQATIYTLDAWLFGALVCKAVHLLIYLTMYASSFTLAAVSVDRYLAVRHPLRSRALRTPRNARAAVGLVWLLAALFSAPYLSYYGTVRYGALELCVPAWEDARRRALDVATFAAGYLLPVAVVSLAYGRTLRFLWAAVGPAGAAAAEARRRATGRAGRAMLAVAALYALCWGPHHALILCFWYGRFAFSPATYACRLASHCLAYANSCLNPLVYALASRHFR
# COUP-TFII inh – NR2F2 (human) inhibition, primary screen. P24468. HEK293T NGFI-A luciferase reporter, luminescence. inhibition, % at 8.6 µM. 370,000 compounds, 0.7% hits. AID 686940;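 active = inhibition above a per-plate cutoff, mean inhibition of test wells between control levels plus 3 SD, cut at about 38% in these data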;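 also: cells cotransfected with COUP-TFII expression vector driving the NGFI-A reporter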
# SRC2 inh – human SRC2 (NCOA2) inhibition. HEK293 GAL4-SRC2 luciferase reporter, luminescence. inhibition, % at 9 µM. 370,000 compounds, 0.17% hits;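 active = inhibition above the mean inhibition of all tested compounds plus 3 SD, set per campaign, cut at about 52% in these data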
# NR5A2 inv ag – inverse agonists of human LRH-1 (NR5A2) | O00482 | HEK293T StAR-luciferase reporter, LRH-1 transfected, 24 h | inhibition, % at 3.6 µM | 360,000 compounds, 0.13% hits;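 active = inhibition above the mean inhibition of all tested compounds plus 3 SD, cut at about 73% in these data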
# NCOA1 inh – inhibits human SRC1 coactivator; inhibition, % at 3.6 µM; AID 588354; HEK293 GAL4-SRC1 luciferase reporter, luminescence; Q15788; 360,000 compounds, 0.12% hits;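 active = inhibition above the campaign mean plus 3 SD, with each screening campaign given its own cutoff, cut at about 60% in these data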
# Numbers stand for hits; - = inactive; . = no result given.
SMILES,NCOA3 inh,GalR3 antagonist,COUP-TFII inh,SRC2 inh,NR5A2 inv ag,NCOA1 inh
CCN(CC)c1ccc(NC(=O)CCCCC(=O)Nc2ccc(N(CC)CC)cc2)cc1,-,-,-,56.9,-,-
CC(=NNc1ccc2ccccc2n1)c1ccccc1O,-,-,-,-,-,-
Cc1cc(C(=O)Nc2cnc3ccccc3c2)ccc1[N+](=O)[O-],-,-,-,-,-,-
O=C(O)C1CC=CCC1C(=O)Nc1ccc(F)c(F)c1 (stereo not drawn),-,-,-,-,-,-
Nc1ccc(-c2cnc(N)c(C(=O)c3cccnc3)n2)cn1,70.4,.,.,.,-,68.6
CC(C)CC(=NNC(=O)c1ccncc1)c1cc(Cl)ccc1O,70.5,-,-,-,-,-
COc1ccccc1/C=C/C(=O)c1c2c(c(C)[nH]c1=O)CCCC2,65.3,-,-,58.0,-,-
Cc1ccc(C(=O)N/N=C/c2c(O)ccc3ccccc23)cn1,74,-,-,-,87,68
Cc1cccc(NC(=O)c2ccc(COc3ccc(Cl)cc3Cl)o2)n1,-,-,-,-,-,-
Cc1ccc(S(=O)(=O)N2CCCC2C(=O)Nn2cnnc2)cc1 (stereo not drawn),-,-,-,-,-,-
CC(=O)Nc1ccc(S(=O)(=O)N2CCN3CCCC3C2)cc1 (stereo not drawn),-,-,-,-,-,-
Cc1cc(OC(C)C(=O)NCc2ccncc2)c2c(C)cc(=O)oc2c1 (stereo not drawn),-,-,-,-,-,-
NC(=O)c1ccc(N=C2C(=O)Nc3ccc([N+](=O)[O-])cc32)cc1,-,13.4,-,-,-,-
CCOC(=O)N1CCN(C(=O)c2ccccc2NC(=O)c2ccc(C(C)(C)C)cc2)CC1,-,-,-,-,-,-
O=S(=O)(c1ccccc1C(F)(F)F)N1CCN(c2ncnc3sccc23)CC1,-,-,-,-,-,-
CCOC(=O)c1c(C)oc2ccc(OC(=O)c3cccs3)cc12,-,-,-,-,-,-
CCCSc1oc(-c2ccco2)nc1S(=O)(=O)c1ccc(C)cc1,-,-,-,-,-,-
Cc1cc(C)nc(NS(=O)(=O)c2ccc(NC(=O)c3ccc(S(=O)(=O)N(C)C)cc3)cc2)n1,-,-,-,-,-,-
CCC(C)(C)C1CCc2[nH]nc(C(=O)NC3CCCC3)c2C1 (stereo not drawn),-,-,-,-,-,-
c1ccc2sc(SCSc3nc4ccccc4s3)nc2c1,-,-,-,-,-,-
COc1ccc(OC)c(CC(=O)Nc2cc(S(=O)(=O)N3CCCCC3)ccc2C)c1,-,-,-,-,-,-
O=C(CNS(=O)(=O)c1ccc(F)cc1)N1CCOCC1,-,-,-,-,-,-
Cc1ccc(NC(=O)CCCOc2ccccc2)cc1S(=O)(=O)N1CCOCC1,-,-,-,-,-,-
COC(=O)c1ccc(OC(=O)CCN2C(=O)C3CCCCC3C2=O)cc1 (stereo not drawn),-,-,-,-,-,-
O=C1c2cccc3c([N+](=O)[O-])ccc(c23)C(=O)N1Cc1cccnc1,-,30.3,-,-,-,-
SMILES,NCOA3 inh,GalR3 antagonist,COUP-TFII inh,SRC2 inh,NR5A2 inv ag,NCOA1 inh
COc1ccc(CC(NC(C)=O)C(=O)NC2CCN(c3c(Cc4ccccc4)c(C)nc4ncnn34)CC2)c(OC)c1 (stereo not drawn),-,-,-,-,-,-
COc1cc(C2c3cc4c(cc3C(OC3OC5COC(c6cccs6)OC5C(O)C3O)C3COC(=O)C23)OCO4)cc(OC)c1O (stereo not drawn),76.7,-,-,-,-,80.6
CC1(C(=O)Nc2nc3ccc(S(C)(=O)=O)cc3s2)CC1(Cl)Cl (stereo not drawn),-,-,-,-,-,-
Cc1ccc2cc(CN(Cc3ccco3)S(=O)(=O)c3c(C)ccc4nsnc34)c(=O)[nH]c2c1,-,-,-,77.2,-,-
COc1cc(C)c(Br)cc1S(=O)(=O)NCc1cccs1,-,-,-,-,-,-
COC(=O)c1cc(C)nc2c1C(=O)C(=O)C=C2N1CCOCC1,71.1,-,41.7,56.8,-,61.6
O=c1[nH]c(=O)n([C@H]2C[C@H](O)[C@@H](CO)O2)cc1F,66.6,.,-,-,-,65.8
COc1ccc(C(=O)Nc2ccc(-c3ccc(C)o3)cc2)cc1S(=O)(=O)N1CCOCC1,-,93.6,75.1,-,-,-
O=C(O)C1CC=CCC1C(=O)Nc1ccc2c(c1)OCCO2 (stereo not drawn),-,-,-,56,-,-
Nc1nc(=S)c2ncn([C@@H]3O[C@H](CO)[C@@H](O)[C@H]3O)c2[nH]1,-,-,-,-,80.8,-
CCCC(=O)NC(c1ccccc1Cl)c1ccc2cccnc2c1O (stereo not drawn),-,-,-,-,84.0,-
COc1ccc(NS(=O)(=O)c2cccc(C(=O)NC3CCN(Cc4ccccc4)CC3)c2)cc1,-,-,-,-,-,-
CN1/C(=C\C(=O)C[n+]2cccc(Br)c2)C(C)(C)c2ccccc21,-,-,-,-,-,-
COc1cc(C=O)ccc1OCCCOc1ccccc1C(=O)O,-,-,-,60,-,-
O=C(N/N=C\c1c(O)ccc2ccccc12)c1cncc(Br)c1,69,-,-,-,-,-
CCn1c(SCC(=O)Nc2nc(-c3ccc(C)cc3)cs2)nnc1-c1ccccc1,-,-,-,-,-,-
O=C(/C(=C/c1ccc(Cl)cc1)c1nc2ccccc2[nH]1)c1cccs1,62,.,.,.,-,-
CCCCn1nnnc1C(CCc1ccccc1)N1CCN(C/C=C/c2ccccc2)CC1 (stereo not drawn),-,-,-,-,-,-
C=CCn1c(C)cc(C2=NNC(=NC(C)(C)C)SC2)c1C,-,-,58.2,-,-,-
CC(=O)Nc1ccc(NC(=O)c2nc(S(=O)(=O)Cc3cccc(C)c3)ncc2Cl)cc1,-,-,-,83,-,-
COc1ccc(NC(=O)CS(=O)CC(=O)NCc2cccc(C(F)(F)F)c2)cc1 (stereo not drawn),-,-,-,-,-,-
Cc1ccc(Cc2c(-c3ccco3)nc3c(C)cc(Br)cn23)cc1,-,34,-,-,-,-
CC(C)(C)c1ccc(C(O)c2ncc(-c3ccc4ccccc4c3)[nH]2)cc1 (stereo not drawn),-,-,-,-,-,-
COc1ccc(C(=O)NC2CC3CCCC(C2)N3CC(C)C)cc1 (stereo not drawn),-,-,-,95,-,-
O=c1cnnc(N/N=C/c2ccccn2)[nH]1,83,-,-,-,92,66
CCc1cc2c(COC(=O)c3cc(S(=O)(=O)N4CCOCC4)ccc3F)cc(=O)oc2cc1O,-,18.7,-,-,-,-
COc1cc(/C=N/NC(=O)c2cncc(Br)c2)cc([N+](=O)[O-])c1O,-,25.0,-,-,-,-
